Laboratory results published in PubChem BioAssay (Tox21).
Several values for one entry are separate records, joined by “and”; a condition that tells them apart may be missing. Equal values may be shown once. Results filed as inconclusive are left out. Where a call stands in place of a potency, no number is given. Activity calls are given as the source filed them. Unless noted, the call rests on the fitted dose curve; in most records, active means well fitted curve in the direction sought with a large enough effect in the repeat runs; inconclusive means weak or mixed curves; inactive means no such curve, though single readings can be large; an effect the other way counts as inactive or inconclusive.

Target: Estrogen receptor (Homo sapiens) (UniProt P03372)
Assay: qHTS assay to identify small molecule agonists of the estrogen receptor alpha (ER-alpha) signaling pathway (AID 743075; calls by dose curve;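 further: HEK293 GripTite cells with ER-alpha and UAS-driven beta-lactamase reporter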)
Details: HEK293 ER-alpha-UAS-bla, beta-lactamase FRET ratio, 18 h; activation: at 70.1 µM (top of the series)

Estrogen receptor (Homo sapiens), sequence (P03372 whole entry, looked up): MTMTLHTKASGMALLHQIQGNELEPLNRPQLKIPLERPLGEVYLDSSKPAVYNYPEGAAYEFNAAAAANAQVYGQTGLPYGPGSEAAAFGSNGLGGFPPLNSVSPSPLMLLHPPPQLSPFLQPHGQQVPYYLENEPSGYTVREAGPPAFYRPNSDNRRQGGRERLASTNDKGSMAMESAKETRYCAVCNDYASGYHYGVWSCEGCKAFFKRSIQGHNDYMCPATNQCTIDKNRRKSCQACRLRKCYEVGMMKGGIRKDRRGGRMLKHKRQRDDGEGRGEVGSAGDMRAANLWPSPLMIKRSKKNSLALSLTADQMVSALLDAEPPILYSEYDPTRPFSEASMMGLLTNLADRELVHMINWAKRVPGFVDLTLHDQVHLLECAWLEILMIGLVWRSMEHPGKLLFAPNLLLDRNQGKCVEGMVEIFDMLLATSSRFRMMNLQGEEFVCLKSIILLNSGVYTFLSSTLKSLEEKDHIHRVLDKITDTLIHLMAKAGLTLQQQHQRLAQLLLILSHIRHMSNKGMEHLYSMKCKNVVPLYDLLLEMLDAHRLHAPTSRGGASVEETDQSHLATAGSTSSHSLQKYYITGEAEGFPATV

| Structure (SMILES) | Potency |
| --- | --- |
| O=C(Oc1ccccc1)c1ccccc1C(=O)Oc1ccccc1 | inactive |
| O=Cc1cc(O)ccc1Br | inactive |
| CCCC(C)c1ccccc1O (stereo not given) | inactive |
| CSc1ccc(/C=C2/C(C)=C(CC(=O)O)c3cc(F)ccc32)cc1 | inactive |
| CC(C)C(C)(C)C(C)(C)C(C)(C)S | inactive |
| CC(C)=CCOc1ccc(/C=C/C(=O)c2ccc(OCC=C(C)C)cc2OCC(=O)O)cc1 | inactive |
| CCOC(=O)c1nc(C(Cl)(Cl)Cl)n(-c2ccc(Cl)cc2Cl)n1 | inactive |
| CCCCN1C(=O)[C@@H]([C@H](O)C2CCCCC2)NC(=O)C12CCN(Cc1ccc(Oc3ccc(C(=O)O)cc3)cc1)CC2 | inactive |
| CCOC(=O)/C=C(C)/C=C/C=C(C)/C=C/c1c(C)cc(OC)c(C)c1C | inactive |
| Fc1ccc(C(c2ccc(F)cc2)N2CCN(C/C=C/c3ccccc3)CC2)cc1 | inactive |
| NNc1nc(-c2ccc(N)cc2)cs1 | inactive |
| Cc1onc(-c2ccccc2Cl)c1C(=O)N[C@@H]1C(=O)N2[C@@H]1SC(C)(C)[C@@H]2C(=O)O | inactive |
| CSc1ccc(C(=O)c2[nH]c(=O)[nH]c2C)cc1 | inactive |
| CN(C)c1ccc(SC#N)cc1 | inactive |

Target: Estrogen receptor (Homo sapiens) (UniProt P03372)
Assay: qHTS assay to identify small molecule agonists of the estrogen receptor alpha (ER-alpha) signaling pathway using the BG1 cell line (AID 743079); further: nearly all actives have a fitted effect of over 20% in size; further: potency means the concentration at half of the fitted maximal effect
Details: BG1Luc4E2 cells, ERE-luciferase agonist, 22 h

| Structure (SMILES) | Potency |
| --- | --- |
| Nc1ccc2c3c(cccc13)-c1ccccc1-2 | 8.72 µM (active) |
| Nc1c2ccccc2nc2ccccc12 | 11.9 µM (active) and 677 nM (active) |
| O=Cc1cc(O)ccc1Br | 31.1 µM (active) |
| CN(C)c1ccc(SC#N)cc1 | 61.1 µM (active) |

Same assay, conditions: BG1Luc4E2 cells, ERE-luciferase agonist, 22 h; at 70.3 µM (top of the series)

| Structure (SMILES) | activation |
| --- | --- |
| O=C(Oc1ccccc1)c1ccccc1C(=O)Oc1ccccc1 | -7.29% (inactive) |
| CSc1ccc(/C=C2/C(C)=C(CC(=O)O)c3cc(F)ccc32)cc1 | -0.897% (inactive) |
| CC(C)C(C)(C)C(C)(C)C(C)(C)S | 4.61% (inactive) |
| CC(C)=CCOc1ccc(/C=C/C(=O)c2ccc(OCC=C(C)C)cc2OCC(=O)O)cc1 | -17.4% (inactive) |
| Cc1cc(O)c2ccccc2c1O | -13.8% (inactive) |
| Fc1ccc(C(c2ccc(F)cc2)N2CCN(C/C=C/c3ccccc3)CC2)cc1 | -22.9% (inactive) |
| NNc1nc(-c2ccc(N)cc2)cs1 | -1.53% (inactive) |
| CCOc1ccc2nc3cc(N)ccc3c(N)c2c1 | -22.3% (inactive) |

Test system: not listed separately
Assay: qHTS assay to identify small molecule antagonists of the estrogen receptor alpha (ER-alpha) signaling pathway using the BG1 cell line (AID 743080; calls by dose curve;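 further: BG1 cells stimulated with 17beta-estradiol alongside compound; nearly all actives have a fitted effect of over 25% in size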; further: potency means the concentration at half of the fitted maximal effect)
Details: BG1Luc4E2 ERE-luciferase antagonist mode, luminescence; series mostly up to 70.3 µM
Method in brief: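 Readout is ONE-Glo luminescence, taken 30 min at room temperature after reagent addition, preceded by a CellTiter-Fluor viability read; BG1-Luc-4E2 cells had received compound and 17beta-estradiol for 21.5 h at 37 C.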

| Structure (SMILES) | Potency |
| --- | --- |
| CC(NN)c1ccccc1 (stereo not given) | inactive |
| CCCC(C)c1ccccc1O (stereo not given) | inactive |
| CSc1ccc(/C=C2/C(C)=C(CC(=O)O)c3cc(F)ccc32)cc1 | inactive |
| CC(C)C(C)(C)C(C)(C)C(C)(C)S | inactive |
| CC(C)=CCOc1ccc(/C=C/C(=O)c2ccc(OCC=C(C)C)cc2OCC(=O)O)cc1 | inactive |
| CCOC(=O)c1nc(C(Cl)(Cl)Cl)n(-c2ccc(Cl)cc2Cl)n1 | inactive |
| CCOc1nc2cccc(C(=O)OC(C)OC(=O)OC3CCCCC3)c2n1Cc1ccc(-c2ccccc2-c2nn[nH]n2)cc1 (stereo not given) | inactive |
| O=C(N/N=C/c1ccccc1O)c1ccncc1 | 18.8 µM (active) |
| CCOC(=O)/C=C(C)/C=C/C=C(C)/C=C/c1c(C)cc(OC)c(C)c1C | 4.22 µM (active) |
| Fc1ccc(C(c2ccc(F)cc2)N2CCN(C/C=C/c3ccccc3)CC2)cc1 | inactive |
| NNc1nc(-c2ccc(N)cc2)cs1 | inactive |
| Cc1onc(-c2ccccc2Cl)c1C(=O)N[C@@H]1C(=O)N2[C@@H]1SC(C)(C)[C@@H]2C(=O)O | inactive |
| CSc1ccc(C(=O)c2[nH]c(=O)[nH]c2C)cc1 | inactive |
| CN(C)c1ccc(SC#N)cc1 | inactive |

Test system: not listed separately
Assay: qHTS assay to identify small molecule antagonists of the estrogen receptor alpha (ER-alpha) signaling pathway using the BG1 cell line - cell viability counter screen (AID 743081);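 further: compound given together with 17beta-estradiol as the ER stimulus; nearly all actives have a fitted effect of over 45% in size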; further: potency means the concentration at half of the fitted maximal effect
Details: BG1Luc4E2 viability, CellTiter-Fluor, 22 h; series mostly up to 70.3 µM

| Structure (SMILES) | Potency |
| --- | --- |
| CN(C)[C@@H]1C(=O)C(C(N)=O)=C(O)[C@@]2(O)C(=O)C3=C(O)c4c(O)ccc(Cl)c4[C@@H](O)[C@H]3C[C@@H]12 | inactive |
| O=C(Oc1ccccc1)c1ccccc1C(=O)Oc1ccccc1 | inactive |
| CCCCN(CCCC)C(=O)N(CCCC)CCCC | inactive |
| NC(=O)CC[C@@H]1NC(=O)[C@H](Cc2ccccc2)NC(=O)[C@H](Cc2ccc(O)cc2)NC(=O)CCSSC[C@@H](C(=O)N2CCC[C@H]2C(=O)N[C@@H](CCCN=C(N)N)C(=O)NCC(N)=O)NC(=O)[C@H](CC(N)=O)NC1=O | inactive |
| O=C(Nc1ccc(Oc2ccc(Cl)cc2)c(Cl)c1)c1cc(I)cc(I)c1O | inactive |
| CC(NN)c1ccccc1 (stereo not given) | inactive |
| O=Cc1cc(O)ccc1Br | inactive |
| CCCC(C)c1ccccc1O (stereo not given) | inactive |
| CCN(C(=O)c1cc(C)cc(OC[C@H](C)Nc2ccncc2)c1)C(C)C | inactive |
| CN(C/C=C/C#CC(C)(C)C)Cc1cccc2ccccc12 | inactive |
| CSc1ccc(/C=C2/C(C)=C(CC(=O)O)c3cc(F)ccc32)cc1 | inactive |
| CCCCCCCCCOC(=O)c1ccc(O)cc1 | inactive |
| CC(C)C(C)(C)C(C)(C)C(C)(C)S | inactive |
| CC(C)=CCOc1ccc(/C=C/C(=O)c2ccc(OCC=C(C)C)cc2OCC(=O)O)cc1 | inactive |
| Cc1cc(O)c2ccccc2c1O | inactive |
| CCCCN1C(=O)[C@@H]([C@H](O)C2CCCCC2)NC(=O)C12CCN(Cc1ccc(Oc3ccc(C(=O)O)cc3)cc1)CC2 | inactive |
| C[C@@H]1C[C@H]2[C@@H]3CCC4=CC(=O)C=C[C@]4(C)[C@@]3(Cl)[C@@H](O)C[C@]2(C)[C@@]1(OC(=O)c1ccco1)C(=O)CCl | inactive |
| Nc1c(Cl)cc(Cl)cc1Cl | inactive |
| CCOc1nc2cccc(C(=O)OC(C)OC(=O)OC3CCCCC3)c2n1Cc1ccc(-c2ccccc2-c2nn[nH]n2)cc1 (stereo not given) | inactive |
| O=C(N/N=C/c1ccccc1O)c1ccncc1 | inactive |
| CCOC(=O)/C=C(C)/C=C/C=C(C)/C=C/c1c(C)cc(OC)c(C)c1C | inactive |
| Fc1ccc(C(c2ccc(F)cc2)N2CCN(C/C=C/c3ccccc3)CC2)cc1 | inactive |
| O=[N+]([O-])c1cc([N+](=O)[O-])c2ccc(S(=O)(=O)O)cc2c1O | 54.2 µM (active) |
| CCC(Cl)C(Cl)C(Cl)CC(Cl)C(Cl)C(C)Cl (stereo not given) | inactive |
| Cc1onc(-c2ccccc2Cl)c1C(=O)N[C@@H]1C(=O)N2[C@@H]1SC(C)(C)[C@@H]2C(=O)O | inactive |
| CSc1ccc(C(=O)c2[nH]c(=O)[nH]c2C)cc1 | inactive |
| Cc1cc(N)c(S(=O)(=O)O)cc1Cl | inactive |
| OCCCCCCCCCCCCBr | inactive |
| CN(C)c1ccc(SC#N)cc1 | inactive |
| O=C(OCC(COC(=O)c1ccccc1)(COC(=O)c1ccccc1)COC(=O)c1ccccc1)c1ccccc1 | inactive |
